Data on 6 compounds can be found in PubChem BioAssay AID492992 (Johns Hopkins Ion Channel Center, 2010).

Hit rate of the full screen: of about 4,900 compounds, about 2,100 (43%) were called active.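 Rule for the calls: active = thallium signal inhibited by more than 5 SD of the compound-free buffer control wells, on both duplicate plates; inactive = the rest.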 So high a share suggests a set chosen from earlier hits. Many of the other results were omitted from the sample, so actives are more common in it than they were.

Potassium channel subfamily K member 9 (Homo sapiens), sequence (Q9NPC2 whole entry, looked up): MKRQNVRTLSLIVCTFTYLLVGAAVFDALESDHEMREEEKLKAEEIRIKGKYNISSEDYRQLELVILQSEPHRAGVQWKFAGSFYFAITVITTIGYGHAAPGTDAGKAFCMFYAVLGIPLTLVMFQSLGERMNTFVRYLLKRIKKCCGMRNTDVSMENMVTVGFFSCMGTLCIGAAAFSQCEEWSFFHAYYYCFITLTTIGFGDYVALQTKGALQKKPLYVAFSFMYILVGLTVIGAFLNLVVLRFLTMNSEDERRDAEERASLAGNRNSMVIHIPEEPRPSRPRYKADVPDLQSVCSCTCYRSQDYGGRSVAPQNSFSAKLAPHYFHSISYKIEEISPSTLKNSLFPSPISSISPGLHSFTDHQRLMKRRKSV

This assay addresses Potassium channel subfamily K member 9 (Homo sapiens) (UniProt Q9NPC2). The assay is described as follows: blockers of human TASK-3 (KCNK9) channel – HEK293 cells, thallium flux, duplicate, confirmation (AID 492992).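 For inhibition: 0% = assay buffer control wells without compound.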 As to conditions: FluxOR thallium flux fluorescence, at 10 µM; active compounds read high.
Turning to `CCCCCCN=C(CC)c1c(O)n(CCCC)c(=O)[nH]c1=O`, the inhibition was 46.5% (active).
The value for `CCOC(=O)C1SC2(C(F)(F)C(F)F)CC1(O)c1c(c(OC)c3occc3c1OC)O2` (stereo unspecified) was 23.5% (active); that for `CC(C)(C)c1ccc(OC(=O)N2CCCCC2)cc1` was “inactive”.
On to `CCCCCCCCCCCCn1ccc(=N)cc1`, for which the inhibition is 52.5% (active).
With `CC(C)n1c(=O)c(C=Nc2ccc(Br)cc2)c(O)n(Cc2ccco2)c1=O`, the inhibition result is “inactive”.
The value for `CC(C)(C)c1ccc(CN2C(=O)CN=C(c3ccccc3)c3ccccc32)cc1` was 59% (active).

As usually defined, the inhibition is the drop in the measured response relative to a control, in per cent.
